Most compounds without a hit are left out; they make up all but 10% or so of the library.
CtBP-E1A inh: blocks the CtBP interaction with E1A; AlphaScreen GST-E1A/His-CtBP binding, 1536-well; stronger effect = lower value; activity change, % (concentration not given with the values); 0.49% of 340,000 active; AID 651724; in the data active means activity change below about -65%; inconclusive means mostly about -30% to -63%; further: on the % scale 0 is the no-effect control and ±100 the full control effect
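GST-E1A and His-tagged CtBP (125 nM each as 5X stock) were preincubated with pin-transferred compound for 2 h at 37 °C in the dark, then glutathione donor and nickel acceptor beads were added for 1 h before AlphaScreen reading.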
JMJD2A Tudor inh: inhibitors of human JMJD2A Tudor domain. O75164. AlphaScreen JMJD2A-Tudor / H3K4me3 peptide binding. Potency, µM (doses to about 114 µM), for inactives: top-dose activity change, negative = inhibition, actives largely listed as inhibitors. 4.4% of 390,000 active. AID 504339; further: potency means the concentration at half of the fitted maximal effect; on the % scale 0 is the no-effect control and ±100 the full control effect; nearly all actives have a fitted effect of over 50% in size
BAZ2B block: BAZ2B (human) inhibition. Q9UIF8. AlphaScreen BAZ2B-H3K14Ac peptide displacement. Potency, µM (titrated, usually from 114 µM), for the others: top-dose activity change, negative = inhibition, usual class: inhibitors. 4.4% of 360,000 active. AID 504333; further: potency means the concentration at half of the fitted maximal effect; on the % scale 0 is the no-effect control and ±100 the full control effect; nearly all actives have a fitted effect of over 60% in size
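AlphaScreen displacement of biotin-H3(5-23)K14Ac peptide (50 nM final) from BAZ2B (50 nM final) in PBS pH 7.4, 0.01% Tween-20; complex preformed 30 min RT, then compounds (top 110 uM) 30 min RT, beads 20 min dark.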
G9a block: inhibitors of human histone lysine methyltransferase G9a. Q96KQ7. 8.8% of 350,000 active. G9a H3K9 monomethylation, AlphaScreen, 2 h. AID 504332. Potency, µM (series often up to 102 µM), for inactives: at the top dose activity, negative = inhibition, hits mostly inhibitors; further: potency means the concentration at half of the fitted maximal effect; on the % scale 0 is the no-effect control and ±100 the full control effect; nearly all actives have a fitted effect of over 75% in size
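Chemiluminescent proximity detection of H3K9 monomethylation, read after 10 min bead incubation in the dark. Reaction: 20 nM G9a, 500 nM biotin-H3K9 peptide, 20 uM SAM cofactor, 2 h, room temperature, following 15 min enzyme-compound preincubation.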
HP1b binding inh: HP1-beta chromodomain-methylated histone interaction inhibition; P83916; AlphaScreen HP1-beta / biotin-H3K9me3 peptide binding; Potency, µM (highest dose often 114 µM), without a hit: at the highest dose activity change, negative = inhibition, usual class: inhibitors; 0.56% of 390,000 active; AID 540317; further: potency means the concentration at half of the fitted maximal effect; nearly all actives have a fitted effect of over 70% in size
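HP1-beta protein (50 nM final) preincubated 30 min at room temperature with biotinylated H3(1-18)K9me3 peptide (50 nM) in PBS pH 7.4, 0.01% Tween-20, then compound added for 30 min. AlphaScreen streptavidin donor/nickel chelate acceptor beads (10 ug/mL final), 30 min dark, luminescence read.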
Six1-Eya2 inh: Six1/Eya2 interaction inhibition; 0.56% of 360,000 active; AlphaScreen GST-Six1/His-Eya2 binding, biochemical; stronger effect = lower value; Q15475+O00167; activity change, % (no concentration beside the values); in the data active means activity change below about -65%; inconclusive means mostly about -30% to -63%; further: on the % scale 0 is the no-effect control and ±100 the full control effect
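Compounds are tested against tagged Six1 and Eya2 proteins bridged by glutathione donor and nickel acceptor beads; after a one-hour incubation at 37 °C without light, AlphaScreen emission is recorded.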
* = called active by the depositor; ? = inconclusive; nt = not tested or not shown; [ ] = dose if it differs, or a comment. Unless noted, the call rests on the fitted dose curve; in most records, active means well fitted inhibition curve with a large enough effect; inconclusive means small, poorly fitted or top-dose-only effect; inactive means no such curve, though single readings can be large or run the other way.

SMILES	CtBP-E1A inh	JMJD2A Tudor inh	BAZ2B block	G9a block	HP1b binding inh	Six1-Eya2 inh
CC(C)CCn1c(=O)c2ccccc2n2c(=S)[nH]nc12	-8	3.5µM*	45µM*	1.4µM*	71µM*	-24
Cc1cnc(C2OCCO2)c2cccc([N+](=O)[O-])c12	-13	nt	nt	nt	nt	-3
O=C(NCC(c1ccco1)N1CCc2ccccc2C1)C(=O)Nc1ccccc1 (stereo not given)	-22	-12%	1%	50µM*	8%	0
CC(=O)Nc1cccc(NC(=O)C(=O)NCC(c2ccco2)N2CCc3ccccc32)c1 (stereo not given)	-12	56µM*	50µM*	50µM*	?	-12
Cc1ccc(S(=O)(=O)Nc2ccc(O)c3ccccc23)c(C)c1	2	45µM*	45µM*	22µM*	50µM*	?
CCNc1cc2c(cc1O)CCC1C2CCC2(C)C(O)CCC12 (stereo not given)	-2	89µM*	nt	nt	?	-14
COc1cc(C(=S)N2CCCC2)cc(OC)c1O	-1	2%	-3%	32µM*	-25%	1
CCCCc1nc2ccccc2n2c(-c3ccc(C)cc3)c3c(=O)n(C)c(=O)n(C)c3c12	nt	25%	15%[57.1 µM]	20%[59 µM]	53%	nt
CCOC(=O)c1c(C)[nH]c(C2=NNC(=Nc3ccc(OCC)cc3)SC2)c1C	-1	56µM*	50µM*	?	?	?
CCc1ccc2c(CN3CCc4ccccc43)cc(=O)oc2c1	-3	-17%	-35%	35µM*	45%	-8
C#CCOCCOCCOCCNc1nc(N2CCN(C(=O)[C@H]([C@@H](C)CC)n3cc(CCCCN)nn3)CC2)nc(N2CCN(C(=O)[C@H]([C@@H](C)CC)n3cc(CCCN=C(N)N)nn3)CC2)n1	-3	-21%	-32%	-9%[2.33 µM]	16%	-3
CCCCn1c(N)c(N(CCOC)C(=O)c2ccc(-c3ccc([N+](=O)[O-])cc3)o2)c(=O)[nH]c1=O	-3	-22%	?	10%[12.7 µM]	-10%	-21
CC(C)Oc1ccc(C(=O)/C=C2/C(=O)Nc3ccccc32)cc1	2	?	?	40µM*	-4%	4
CCOC(=O)N1CCc2c(sc3c2c(=O)n(CCc2ccccc2)c(=O)n3Cc2ccc(C)cc2C)C1	nt	-7%	-29%	-29%[59 µM]	26%	nt
Cc1ccc(NCc2n[nH]c(=S)n2-c2ccccc2)c(C)c1	-4	56µM*	?	4µM*	1%	2
CCN(CC)CCN1C(=O)C(=O)/C(=C(/O)c2c(C)[nH]c(C(=O)OC)c2C)C1c1cccc(OC)c1 (stereo not given)	-12	?	?	?	11%	3
COc1ccccc1N(Cc1cc(=O)[nH]c2ccccc12)C(C)=O	nt	-12%	0%	?	0%	1
Cc1cc2ccccn2c1C(=O)c1ccc([N+](=O)[O-])o1	-4	?	10µM*	?	-11%	0
COc1ccc(/C=C/C(=O)N(CC(C)C)C2CCS(=O)(=O)C2)cc1 (stereo not given)	4	5%	8%	3%	29%	-1
Nc1nc(-c2ccc(-n3nncc3-c3ccco3)cc2)cs1	-12	-35%	?	-40%[59 µM]	-13%	-10
O=C(NC(=S)Nc1ccc2c(c1)OCCO2)c1cccc(Br)c1	-18	?	?	?	?	-23
CSc1ccc(CNC(=O)c2cc3c(=O)n(Cc4ccco4)ccc3nc2C)cc1	nt	-14%	3%	-9%[59 µM]	121%	nt
CC(=O)Cn1nnc2sc3c(c2c1=O)CCC(C(C)(C)C)C3 (stereo not given)	9	-29%	-20%	-5%	17%	0
CC(=O)N(C)c1ccc(C=C2C=Cc3ccccc32)cc1	-1	79µM*	nt	nt	?	-19
O=[N+]([O-])c1ccc(Sc2nccn2Cc2ccccc2)c([N+](=O)[O-])c1	15	?	?	45µM*	-33%	-8
SMILES	CtBP-E1A inh	JMJD2A Tudor inh	BAZ2B block	G9a block	HP1b binding inh	Six1-Eya2 inh
O=C(Cn1sc2ccccc2c1=O)NC12CC3CC(CC(C3)C1)C2	10	2.8µM*	11µM*	?	?	4
O=C1CC(N2CCN(S(=O)(=O)c3ccccc3F)CC2)C(=O)N1c1ccccc1F (stereo not given)	1	16µM*	nt	nt	?	4
CN(C)CCCN(C(=O)c1ccc2c(c1)OCCO2)c1nc2cc3c(cc2s1)OCO3	-8	-23%	-15%	nt	16%	-2
CCOc1ccccc1Oc1nc(C)nc2c1oc1ccccc12	nt	7%	61%	14%[59 µM]	82%	nt
O=C(Nc1nc(-c2ccccn2)cs1)c1cc(Cl)ccc1[N+](=O)[O-]	?	56µM*	14µM*	5.6µM*	?	-91*
FC(F)(F)c1ccc(Oc2ccc3cc(Br)ccc3c2)nc1	0	24%	8%	79%[59 µM]	49%	24
CCOC(=O)c1ccccc1NC(=O)N1CCn2c(C)ccc2C1CC (stereo not given)	-6	-17%	-11%	22µM*	29%	-9
CCN1CCN(C(c2cccc(Cl)c2)c2c(O)cc(C)n(CCOC)c2=O)CC1 (stereo not given)	nt	-9%	7%	?	26%[57 µM]	nt
Cc1ccc(-n2c(-c3ccccc3)cc(=O)nc2C)cc1	11	-20%	-4%	36%[12.7 µM]	23%	6
Cc1ccc(N=N/C(=C\O)C(=O)c2ccc(Cl)cc2)cc1	nt	-35%[11.4 µM]	11µM*	25µM*	?	-25
c1ccc(NC2=Nc3cccc4cccc2c34)cc1	-12	-13%[57.1 µM]	?	25µM*	-14%	-17
CC[C@H](C)[C@H](NC(=O)[C@H](CCCN=C(N)N)NC(=O)[C@H](CCCN=C(N)N)NC(=O)[C@H](CC(C)C)NC(=O)[C@H](Cc1ccccc1)NC(=O)CNC(=O)CN)C(=O)N[C@@H](CCCN=C(N)N)C(=O)N1CCC[C@H]1C(=O)N[C@@H](CCCCN)C(=O)N[C@@H](CC(C)C)C(=O)N[C@@H](CCCCN)C(=O)O	nt	nt	nt	12%[59 µM]	nt	nt
COc1cc(C(Nc2ccccn2)c2ccc3ccc(C)nc3c2O)cc(OC)c1O (stereo not given)	-6	50µM*	50µM*	?	?	?
CCCCCCC1CCC(C(=O)NC(C(=O)O)C(C)C)CC1 (stereo not given)	nt	-2%	-3%	-8%[59 µM]	24%	nt
COc1cc2c(cc1[N+](=O)[O-])-c1ccccc1C2	4	-15%	nt	nt	-11%[57 µM]	-10
C=CCc1ccc(OCCOCCNCCOC)c(OC)c1	-1	-22%	-10%	-3%	27%	-7
O=C(N/N=C/c1ccccn1)C1CC1	0	1.3µM*	?	3.5µM*	10%	0

Compound activity from PubChem BioAssay.
